Results taken from PubChem BioAssay AID1159580 (chemical genetic matrix, 2015).
Values joined by “and” are separate entries in the source; they are usually repeats but may differ in a detail not shown here. Identical values can stand only once. The whole screen tested about 5,500 compounds, of which about 2,000 (36%) were called active. Inconclusive results (about 18%) are left out. Rule as the data show it: active = normalized growth mostly below about 0.91 (no sharp cut-off); inconclusive = no clear call, values can overlap the other calls; inactive = mostly above about 0.92. The list shows a part of the results.

Assay: chemical genetic growth profiling, strain panel (AID 1159580);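 also: tested at 20 µM; growth read once vehicle control cultures reached saturation at 30 °C; 1 = growth at the plate median or of vehicle wells; lower values mean less growth of the strain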
Settings: S. cerevisiae deletion strains, growth OD

C=CC(C)(O)CC/C=C(\C)CCC=C(C)C (configuration not stated)
normalized growth (locus YAL013W, strain DEP1, stronger effect = lower value): 0.947 (inactive) | normalized growth (locus YAL021C, strain ccr4, stronger effect = lower value): 0.913 (inactive) | normalized growth (locus YAL026C, strain drs2, stronger effect = lower value): 0.958 (inactive) | normalized growth (locus YAL030W, strain snc1, stronger effect = lower value): 0.986 (inactive) | normalized growth (locus YBL061C, strain skt5, stronger effect = lower value): 0.951 (inactive) | normalized growth (locus YBR009C, strain hhf1, stronger effect = lower value): 0.923 (inactive) | normalized growth (locus YBR021W, strain FUR4, stronger effect = lower value): 0.863 (inactive) | normalized growth (locus YBR023C, strain chs3, stronger effect = lower value): 0.938 (inactive) | normalized growth (locus YBR171W, strain sec66, stronger effect = lower value): 0.965 (inactive) | normalized growth (locus YBR229C, strain ROT2, stronger effect = lower value): 0.999 (inactive) | normalized growth (locus YBR231C, strain swc5, stronger effect = lower value): 0.98 (inactive) | normalized growth (locus YCL011C, strain gbp2, stronger effect = lower value): 0.949 (inactive) | normalized growth (locus YCL016C, strain dcc1, stronger effect = lower value): 0.965 (inactive) | normalized growth (locus YCL029C, strain bik1, stronger effect = lower value): 0.993 (inactive) | normalized growth (locus YCL061C, strain MRC1, stronger effect = lower value): 0.969 (inactive) | normalized growth (locus YCL069W, strain vba3, stronger effect = lower value): 0.968 (inactive) | normalized growth (locus YCR088W, strain abp1, stronger effect = lower value): 0.975 (inactive) | normalized growth (locus YDL005C, strain med2, stronger effect = lower value): 0.956 (inactive) | normalized growth (locus YDL035C, strain GPR1, stronger effect = lower value): 0.956 (inactive) | normalized growth (locus YDL040C, strain nat1, stronger effect = lower value): 0.982 (inactive) | normalized growth (locus YDL074C, strain BRE1, stronger effect = lower value): 0.886 (inactive) | normalized growth (locus YDL101C, strain DUN1, stronger effect = lower value): 0.958 (inactive) | normalized growth (locus YDL185W, strain tfp1, stronger effect = lower value): 1.02 (inactive) | normalized growth (locus YDL192W, strain arf1, stronger effect = lower value): 0.952 (inactive) | normalized growth (locus YDR001C, strain nth1, stronger effect = lower value): 0.98 (inactive) | normalized growth (locus YDR069C, strain doa4, stronger effect = lower value): 0.946 (inactive) | normalized growth (locus YDR101C, strain arx1, stronger effect = lower value): 0.992 (inactive) | normalized growth (locus YDR137W, strain rgp1, stronger effect = lower value): 0.916 (inactive) | normalized growth (locus YDR159W, strain sac3, stronger effect = lower value): 0.862 (inactive) | normalized growth (locus YDR162C, strain NBP2, stronger effect = lower value): 0.92 (inactive) | normalized growth (locus YDR195W, strain ref2): 0.662 (active) | normalized growth (locus YDR297W, strain sur2, stronger effect = lower value): 0.974 (inactive) | normalized growth (locus YDR318W, strain mcm21, stronger effect = lower value): 0.99 (inactive) | normalized growth (locus YDR334W, strain swr1, stronger effect = lower value): 0.944 (inactive) | normalized growth (locus YDR335W, strain msn5, stronger effect = lower value): 0.979 (inactive) | normalized growth (locus YDR388W, stronger effect = lower value): 0.985 (inactive) | normalized growth (locus YDR392W, strain spt3, stronger effect = lower value): 0.454 (active) | normalized growth (locus YDR502C, strain sam2, stronger effect = lower value): 0.978 (inactive) | normalized growth (locus YEL003W, strain gim4, stronger effect = lower value): 0.983 (inactive) | normalized growth (locus YEL037C, strain rad23, stronger effect = lower value): 0.964 (inactive) | normalized growth (locus YEL061C, strain CIN8 (second series), stronger effect = lower value): 0.978 (inactive) | normalized growth (locus YEL061C, strain CIN8, stronger effect = lower value): 0.937 (inactive) | normalized growth (locus YER015W, strain faa2, stronger effect = lower value): 0.974 (inactive) | normalized growth (locus YER016W, strain bim1, stronger effect = lower value): 0.988 (inactive) | normalized growth (locus YER110C, stronger effect = lower value): 1.01 (inactive) | normalized growth (locus YER111C, strain swi4, stronger effect = lower value): 0.947 (inactive) | normalized growth (locus YER155C, strain BEM2 (second series), stronger effect = lower value): 0.777 (active) | normalized growth (locus YER155C, strain BEM2, stronger effect = lower value): 0.807 (active) | normalized growth (locus YER167W, strain BCK2, stronger effect = lower value): 0.944 (inactive) | normalized growth (locus YFR010W, strain ubp6, stronger effect = lower value): 0.903 (inactive) | normalized growth (locus YGL078C, strain dbp3, stronger effect = lower value): 0.988 (inactive) | normalized growth (locus YGL086W, strain mad1, stronger effect = lower value): 0.981 (inactive) | normalized growth (locus YGL167C, strain pmr1, stronger effect = lower value): 0.984 (inactive) | normalized growth (locus YGL173C, strain kem1, stronger effect = lower value): 0.965 (inactive) | normalized growth (locus YGL227W, strain vid30, stronger effect = lower value): 0.979 (inactive) | normalized growth (locus YGL240W, strain doc1, stronger effect = lower value): 0.964 (inactive) | normalized growth (locus YGL248W, strain PDE1, stronger effect = lower value): 0.931 (inactive) | normalized growth (locus YGL253W, strain hxk2, stronger effect = lower value): 0.984 (inactive) | normalized growth (locus YGR135W, strain pre9, stronger effect = lower value): 0.967 (inactive) | normalized growth (locus YGR252W, strain gcn5, stronger effect = lower value): 1.03 (inactive) | normalized growth (locus YHR013C, strain ard1, stronger effect = lower value): 0.964 (inactive) | normalized growth (locus YHR027C, strain rpn1, stronger effect = lower value): 0.978 (inactive) | normalized growth (locus YHR030C, strain SLT2, stronger effect = lower value): 0.955 (inactive) and 0.825 (active) | normalized growth (locus YHR079C, strain IRE1 (second series), stronger effect = lower value): 0.999 (inactive) | normalized growth (locus YHR079C, strain IRE1, stronger effect = lower value): 0.81 (active) | normalized growth (locus YHR094C, strain hxt1, stronger effect = lower value): 1.02 (inactive) | normalized growth (locus YHR129C, strain ARP1, stronger effect = lower value): 0.939 (inactive) | normalized growth (locus YHR142W, strain chs7, stronger effect = lower value): 0.75 (active) | normalized growth (locus YHR200W, strain rpn10, stronger effect = lower value): 0.991 (inactive) | normalized growth (locus YIL066C, strain RNR3, stronger effect = lower value): 0.934 (inactive) | normalized growth (locus YIL073C, strain SPO22, stronger effect = lower value): 0.88 (inactive) | normalized growth (locus YIL125W, strain kgd1, stronger effect = lower value): 1.02 (inactive) | normalized growth (locus YIR030C, strain dcg1, stronger effect = lower value): 1.01 (inactive) | normalized growth (locus YJL092W, strain hpr5, stronger effect = lower value): 0.965 (inactive) | normalized growth (locus YJL095W, strain BCK1 (second series), stronger effect = lower value): 0.99 (inactive) | normalized growth (locus YJL095W, strain BCK1, stronger effect = lower value): 0.869 (inactive) and 0.946 (inactive) | normalized growth (locus YJL115W, strain asf1, stronger effect = lower value): 0.954 (inactive) | normalized growth (locus YJL129C, strain trk1, stronger effect = lower value): 0.923 (inactive) | normalized growth (locus YJL134W, strain LCB3, stronger effect = lower value): 0.997 (inactive) | normalized growth (locus YJL154C, strain vps35, stronger effect = lower value): 0.959 (inactive) | normalized growth (locus YJL164C, strain tpk1, stronger effect = lower value): 0.915 (active) | normalized growth (locus YJL166W, strain qcr8, stronger effect = lower value): 0.902 (active) | normalized growth (locus YJL168C, strain set2, stronger effect = lower value): 1.01 (inactive) | normalized growth (locus YJL187C, strain SWE1 (second series), stronger effect = lower value): 0.946 (inactive) | normalized growth (locus YJL187C, strain SWE1, stronger effect = lower value): 0.986 (inactive) | normalized growth (locus YJR043C, strain POL32, stronger effect = lower value): 0.978 (inactive) | normalized growth (locus YJR066W, strain TOR1, stronger effect = lower value): 0.911 (inactive)
